Only a selection was taken, and hits are over-represented in it overall.
Methyltransferases – Primary Screen for Target Class Profiling of Small Molecule Inhibitors of Methyltransferases | purified enzyme, MTase-Glo SAH luminescence; active compounds read low | calls only at 40 µM | actives 3.9% (n = 25,000); call rule not given here
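Each enzyme was reacted with SAM and its substrate, with compounds tested once at 40 uM; SAH formed was read by MTase-Glo luminescence.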
* marks the source's active call; other numbers are inactive results; ! = not confirmed by another sample. On the % scale 0 is the no-effect control and ±100 the full control effect.

For C=C(C)C(=O)OC1CC(CO)CCC/C(CO)=C/C2OC(=O)C(=C)C21 (stereo not drawn) the results were Methyltransferases inactive.
For Cc1ccccc1CN1C(=O)c2cc3ccccc3n2CC1(C)C(=O)NCCCOC(C)C (stereo not drawn) the results were Methyltransferases inactive.
`CCOC(=O)c1cc2n(n1)CC(C)(C(=O)NCc1ccccc1OC)N(Cc1ccc(SC)cc1)C2=O` (stereo not drawn) gave Methyltransferases inactive.
CCc1cc2c(cc3n2CC(C)(C(=O)NC2CCCCC2)N(c2ccc(C)cc2C)C3=O)s1 (stereo not drawn) was read as Methyltransferases inactive.
Screening COc1cccc(N2C(=O)c3cc4sccc4n3CC2(C)C(=O)NC2CCC(C)CC2)c1 (stereo not drawn) returned Methyltransferases inactive.
O=C(CCc1nnc2n(Cc3ccc(Cl)cc3)c(=O)c3ccccc3n12)N1CCC(N2CCCCC2)CC1 was read as Methyltransferases active.
For CCCNS(=O)(=O)c1ccc(Cl)c(-c2nnc(-c3ccccc3)o2)c1 the results were Methyltransferases inactive.
For CCOc1cc2ncc(C#N)c(Nc3ccc(OCc4ccccn4)c(Cl)c3)c2cc1NC(=O)/C=C/CN(C)C the results were Methyltransferases inactive.
`COc1ccc(-c2cc(=O)oc3cc(OCC(=O)Nc4ccc5c(c4)OCO5)ccc23)cc1` gave Methyltransferases inactive.
For CCOC(=O)COc1ccc2c(-c3ccccc3)cc(=O)oc2c1C the results were Methyltransferases inactive.
CN(Cc1nccs1)c1ncnc2ccc(-c3ccc4c(c3)OCO4)cc12 was read as Methyltransferases active.
For CC(C)CCn1c(=O)c2ccc(C(=O)NC(C)C)cc2n2c(=O)n(Cc3ccccc3)nc12 the results were Methyltransferases inactive.
For CCCCN1C(=O)c2cc(C(=O)Nc3ccc(OC)cc3OC)nn2CC1(C)C(=O)NC1CCCC1 (stereo not drawn) the results were Methyltransferases inactive.
Cc1cccc(C2c3cccn3-c3sc4c(c3CN2C(=O)Nc2ccccc2F)CCCC4)c1 (stereo not drawn) was read as Methyltransferases inactive.
Screening COC(=O)C1=C(C)NC(C)=C(C(=O)OC)C1c1cccc(NC(=O)NCCCN2CCC(c3cccc(OC)c3)CC2)c1 returned Methyltransferases active!.
`Cc1ccc(Cl)cc1NC(=O)Cn1nc2n(CCC(C)C)c(=O)c3ccccc3n2c1=O` gave Methyltransferases inactive.
Screening Cc1cccc(N2CCN(C(=O)c3ccc4c(=O)[nH]c5c(C(=O)NC(C)C)sc(=S)n5c4c3)CC2)c1C returned Methyltransferases active.
For CC(C)CCn1c(=O)c2ccc(C(=O)NC3CCCC3)cc2n2c(=O)[nH]nc12 the results were Methyltransferases inactive.
Screening Cc1ccc(NC(=O)Cn2nc3n(CCC(C)C)c(=O)c4ccc(C(=O)NCC(C)C)cc4n3c2=O)cc1 returned Methyltransferases inactive.
`Cc1ccccc1N1C(=O)c2cc3sccc3n2CC1(C)C(=O)NC1CCCCC1C` (stereo not drawn) gave Methyltransferases inactive.
For CCc1ccc(CNC(=O)c2cc3n(n2)CC(C)(C(=O)NCc2ccccc2)N(C)C3=O)cc1 (stereo not drawn) the results were Methyltransferases inactive.
Screening COc1cccc(CN2C(=O)c3cc4ccccc4n3CC2(C)C(=O)NC2CCCC2)c1 (stereo not drawn) returned Methyltransferases inactive.
For O=C(Nc1ccccc1C(F)(F)F)N1CCCC(Cn2cnc3cccnc32)C1 (stereo not drawn) the results were Methyltransferases inactive.
For O=C(CCc1ccccc1)N1CCCC(CN2CCCC2)CC1 (stereo not drawn) the results were Methyltransferases inactive.
`COc1ccc2cc3n(c2c1)CC(C)(C(=O)NC1CCCC1)N(c1cccc(F)c1)C3=O` (stereo not drawn) gave Methyltransferases inactive.
Screening COc1ccc2cc3n(c2c1)CC(C)(C(=O)NC1CCCC1)N(CCc1cccs1)C3=O (stereo not drawn) returned Methyltransferases inactive.
For CC(C)CCn1c(=O)c2ccc(C(=O)NC3CCCC3)cc2n2c(=O)n(Cc3ccccc3F)nc12 the results were Methyltransferases inactive.
`O=C(Cn1nc2n(CCc3ccccc3)c(=O)c3ccccc3n2c1=O)NC1CCCCC1` gave Methyltransferases inactive.
Screening O=C(CCC(=O)n1ncc2ccc(Cl)cc21)N1CCN(c2ccccc2)CC1 returned Methyltransferases inactive.
For CC1CCC(N2C(=O)c3ccc(-c4ccco4)n3CC2(C)C(=O)NC2CCCCCC2)CC1 (stereo not drawn) the results were Methyltransferases inactive.
CC(C)OCCCNC(=O)CCc1nnc2n(CCc3ccccc3)c(=O)c3ccccc3n12 was read as Methyltransferases inactive.
Screening CCOCCCNC(=O)CCc1nnc2n(Cc3ccccc3)c(=O)c3ccccc3n12 returned Methyltransferases inactive.
For CS(=O)(=O)c1cccc(CNc2nc(Nc3ccc4c(c3)CCC(=O)N4)ncc2C(F)(F)F)c1 the results were Methyltransferases active.
COc1ccc(CCN2C(=O)c3cc4ccccc4n3CC2(C)C(=O)NCc2ccccc2)cc1OC (stereo not drawn) was read as Methyltransferases inactive.
For COc1ccccc1CNC(=O)C1(C)Cn2c(cc3ccccc32)C(=O)N1C1CCCC1 (stereo not drawn) the results were Methyltransferases inactive.
`COc1ccc(-c2nnn3c2nc(N2CCOCC2)c2ccccc23)cc1` gave Methyltransferases inactive.
For CN(C)CCCNC(=O)c1ccc(-c2cc(O)c3ncccc3c2)cc1 the results were Methyltransferases active.
Screening O=C(Nc1ccc([N+](=O)[O-])cc1Cl)c1cc(Cl)ccc1O returned Methyltransferases inactive.
CC1(C(=O)NC2CCCCC2)Cn2c(nc3ccccc32)C(=O)N1Cc1ccccc1Br (stereo not drawn) was read as Methyltransferases inactive.
Screening CC12CCC3c4ccc(O)cc4CCC3C1CCC2OC1OC(C(=O)O)C(O)C(O)C1O (stereo not drawn) returned Methyltransferases inactive.
Screening COC(=O)c1cc2n(n1)CC(C)(C(=O)NC1CCCCCC1)N(Cc1ccccc1OC)C2=O (stereo not drawn) returned Methyltransferases inactive.
Screening Nc1ncnc2c1ncn2C1CCCC1 returned Methyltransferases inactive.
For CC1(C(=O)NC2CCCCC2)Cn2c(ccc2-c2ccco2)C(=O)N1C1CCCc2ccccc21 (stereo not drawn) the results were Methyltransferases inactive.
For CN(C)C/C=C/C(=O)Nc1cccc(C(=O)Nc2cccc(Nc3ncc(Cl)c(-c4c[nH]c5ccccc45)n3)c2)c1 the results were Methyltransferases active.
CCCn1c(=O)c2ccc(C(=O)NC3CCCCC3)cc2n2c(=O)n(Cc3c(F)cccc3Cl)nc12 was read as Methyltransferases inactive.
`CC1CCC(NC(=O)C2(C)Cn3c(cc4sccc43)C(=O)N2Cc2ccccc2Cl)CC1` (stereo not drawn) gave Methyltransferases inactive.
